Structures are written as SMILES. This is part of a sample that, as a whole, favours compounds with a hit. Of some 83,000 tested, about 20% had one in any assay.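 Assay: single dose, 48 h. Readout: percent growth (0 = no net growth; negative = cell death). Active: <10.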 A number with no mark means an inactive call. Activity calls are given as the source filed them.

We go through 13 compounds from PubChem BioAssay (NCI).

The test system of this test is HL-60(TB) leukemia. The test is described as follows: NCI-60 one-dose screen, 48 h (100 = growth as untreated, 0 = no growth, -100 = all killed). To be noted: 10 µM unless noted.
Take `O=C1Nc2ccc(Cl)cc2/C1=C/c1ccc(OCc2ccccn2)cc1`: the growth was 85%. Then `O=C1c2cccc3c(N4CCN(Cc5ccccc5)CC4)ccc(c23)C(=O)N1c1cccc(-c2nn(-c3ccccc3)cc2-c2nc3ccccc3s2)c1`, with 105%; and `O=c1oc2ccc(-c3ccc(F)cc3F)cc2c(=O)n1-c1ccc(Cl)c(C(F)(F)F)c1`, with 1.38% (active). To `Cc1ccc(C2CC(c3ccc(NC(=S)Nc4ccccc4)cc3)=NN2c2ccc(S(N)(=O)=O)cc2)cc1` (stereo not drawn) belongs 8.89% (active); to `O=C(CSc1nc2sc3c(c2c(=O)n1-c1ccc(Cl)cc1)CCCC3)NNC(=O)c1ccc(Br)cc1`, 91.1%. To `Cn1cc(-c2nnc(N)nc2-c2c[nH]c3ccc(Br)cc23)c2cc(Br)cnc21` belongs 29.8%; to `COc1ccc2cc([C@H](C)C(=O)N/N=C/c3ccc(Br)cc3)ccc2c1`, 91.3%.

For the compound `C=C1CCC2C3(C)COC(c4cc(F)cc(F)c4)OC3CCC2(C)C1C/C=C1/C(=O)OCC1O` (stereo not drawn), the growth was -9.61% (active). Turning to `OCc1[nH]nc2cc(Nc3ncc4ccc(Br)c(OC5CCC(O)CC5)c4n3)ccc12` (stereo not drawn), the growth is -40.1% (active). To `O=C1Nc2cc(Cl)ccc2/C1=C/c1cccc(OCc2ccccc2)c1` belongs -25.3% (active). Then `Cc1noc2c(Cc3ccccc3)nn(CC(=O)N/N=C/c3ccc(F)cc3)c(=O)c12`, with 93.2%. To `O=[N+]([O-])c1cccc(-c2nnc3c(/C=C/c4ccc(F)cc4)nc4ccccc4n23)c1` belongs 92.7%; to `COc1cc(CNC(=O)C[C@H](C)CCC=C(C)C)ccc1OCc1cn(-c2ccccc2Cl)nn1`, 41.1%.
